# Test results published in PMC5540273 (PLoS ONE, 2017).
# Columns and labels:
# Conditions in all cases: concentration: 1 μM, replicates: in singlicate; n = 1
# RIOK1 = test system: RIOK1
# RIOK2 = test system: RIOK2
# RIOK3 = test system: RIOK3
# RIPK1 = test system: RIPK1
# RIPK2 = test system: RIPK2
# RIPK4 = test system: RIPK4
# RIPK5 = test system: RIPK5
# ROCK1 = test system: ROCK1
# ROCK2 = test system: ROCK2
# ROS1 = test system: ROS1
# [1] = test system: RPS6KA4(Kin.Dom.1-N-terminal)
# [2] = test system: RPS6KA4(Kin.Dom.2-C-terminal)
# [3] = test system: RPS6KA5(Kin.Dom.1-N-terminal)
# [4] = test system: RPS6KA5(Kin.Dom.2-C-terminal)
# [5] = test system: T1, RSK1(Kin.Dom.1-N-terminal)
# T1 construct: gene RPS6KA1
# [6] = test system: T2, RSK1(Kin.Dom.2-C-terminal)
# T2 construct: gene RPS6KA1
# [7] = test system: T3, RSK2(Kin.Dom.1-N-terminal)
# T3 construct: gene RPS6KA3
# [8] = test system: T4, RSK2(Kin.Dom.2-C-terminal)
# T4 construct: gene RPS6KA3
# [9] = test system: T5, RSK3(Kin.Dom.1-N-terminal)
# T5 construct: gene RPS6KA2
# [10] = test system: T6, RSK3(Kin.Dom.2-C-terminal)
# T6 construct: gene RPS6KA2
# 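Further: KINOMEscan kinase panel screen.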
Compound,%Inh (RIOK1) [%],%Inh (RIOK2) [%],%Inh (RIOK3) [%],%Inh (RIPK1) [%],%Inh (RIPK2) [%],%Inh (RIPK4) [%],%Inh (RIPK5) [%],%Inh (ROCK1) [%],%Inh (ROCK2) [%],%Inh (ROS1) [%],%Inh [1] [%],%Inh [2] [%],%Inh [3] [%],%Inh [4] [%],%Inh [5] [%],%Inh [6] [%],%Inh [7] [%],%Inh [8] [%],%Inh [9] [%],%Inh [10] [%]
Cc1cc(-c2c(-c3ccc(F)cc3)ncn2CCCN2CCOCC2)nc(N)n1 [SB-222517],10,0,11,0,0,14,11,29,0,19,18,0,23,4,30,49,34,0,9,21
Cc1ccc(O)cc1Nc1ccnc2ccc(C(C)(C)C)cc12 [GW856805],15,0,11,16,79,41,22,51,39,28,4,9,2,8,30,0,39,32,16,0
O=C(O)C(F)(F)F.O=c1[nH]ccc2nc(N[C@@H]3CCNC3)nc(Nc3cc(Cl)cc(Cl)c3)c12 [GSK2188764],97.4,29,100,16,30,44,10,99.5,99.7,0,94.6,99.9,65,86,96.7,64,98.3,30,94.8,55
COc1cc(Nc2ccnc3cc(-c4ccncc4)ccc23)cc(OC)c1OC.Cl [GW494610],39,11,0,0,83,0,0,31,14,16,8,0,22,0,0,0,5,20,1,0
Cc1ccc(C)c(NC(=O)Nc2ccc(C)c(-c3ccc(C(=O)Nc4ccncc4)cc3)c2)c1 [GSK1398473],38,48,0,42,8,11,7,0,0,0,37,0,4,14,0,0,37,18,27,3
COc1ccc(C2=C(Nc3cccc(O)c3)C(=O)NC2=O)cc1 [SB-390766],22,0,0,0,32,10,0,18,19,0,0,0,2,0,32,0,24,96.4,3,21
O=C(O)C(F)(F)F.O=c1[nH]ccc2nc(N[C@@H]3CCNC3)nc(Nc3ccc4c(c3)S(=O)(=O)CC4)c12 [GSK2181306],98.9,60,92.9,0,9,96,94.4,99.7,99.7,29,91.8,100,62,95.4,97.8,78,97.6,31,91.3,87
Fc1cc(Cl)ccc1Nc1ccnc2cc(-c3ccc(CN4CCOCC4)o3)ccc12 [GW560109],30,0,0,0,94.4,0,0,5,46,0,35,0,9,0,6,28,14,44,100,0
Cc1ccc(O)cc1Nc1ccnc2cc(-c3ccc(CN4CCCCC4)o3)ccc12 [GW557777],16,0,21,12,91,4,12,0,0,11,0,9,0,10,0,90.7,0,40,1,29
Cl.Cl.NCC(NC(=O)c1cc(-c2cccnc2)c(-c2ccnc3[nH]ccc23)s1)c1ccccc1 (stereo not drawn) [GSK1323434],60,54,57,10,26,16,0,99.7,99.4,20,58,0,18,57,61,53,29,40,0,0
O=C1NC(=O)C(c2ccccc2Cl)=C1Nc1cccc(Cl)c1 [SB-342409],4,0,0,4,100,21,14,0,0,0,16,0,2,0,75,9,19,31,100,0
CCNC(=O)/C=C/c1n[nH]c2cc(Sc3ccccc3C(=O)NC)ccc12,0,7,0,0,29,4,18,4,1,33,8,21,4,0,24,15,8,0,8,34
NCCC(NC(=O)c1cc(Br)c(-c2ccnc3[nH]ccc23)s1)c1ccccc1.O=C(O)C(F)(F)F.O=C(O)C(F)(F)F (stereo not drawn) [GSK1307810],100,97.9,100,81,4,0,1,100,99.8,29,44,39,46,46,37,31,44,0,13,0
COc1ccc(C)c(Nc2ccnc(Nc3ccc(-c4cnc[nH]4)cc3)n2)c1.Cl [GW784041],36,6,34,13,100,0,0,0,0,3,26,5,8,10,0,1,0,3,1,6
CC(=O)Nc1cn2nc(Oc3cccc(NC(=O)c4cccc(C(F)(F)F)c4)c3)ccc2n1,0,0,39,0,67,0,0,0,0,0,47,0,0,6,0,0,0,30,0,5
Cn1cc(-c2ccc3c(c2)CCN3C(=O)Cc2cc(F)cc(C(F)(F)F)c2)c2c(N)ncnc21 [GSK2635225],21,2,26,100,59,0,0,3,6,29,0,0,23,6,1,5,0,19,19,0
CN(c1ccc(NC(=O)N2CCN(CCCN3CCOCC3)CC2)cc1)c1ccnc(Nc2ccc(CS(C)(=O)=O)cc2)n1.Cl [GW830899],80,0,82,4,17,100,0,0,0,5,31,0,0,0,2,1,0,1,0,0
c1ccc(Oc2ccc(Nc3ccnc4cc(-c5ccc(CN6CCCCC6)o5)ccc34)cc2)nc1 [GW567143],3,13,0,0,96.3,0,0,19,0,0,13,0,0,0,22,0,0,20,3,0
